From the supplement of paper PMC4466140

Biological target: SpBzz1-D2
Assay: SPOT peptide array binding signal intensity (averaged, normalized) (arbitrary units (background-subtracted, floor 0; scale differs between SH3 domains)); higher = stronger binding of the SH3 domain to the peptide
How it was run: (§1)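 GST-fused SH3 domains, from four yeast species, were produced in E. coli BL21(DE3) and captured on glutathione Sepharose. Membranes of cellulose carrying synthetic 15-mer peptides, in which cysteines had been replaced by serines, were exposed to each domain at 10 μg/ml overnight at 4°C in TBS-based blocking buffer. After anti-GST antibody, an HRP anti-mouse secondary and luminol, spots were imaged and quantified using Genespotter. Binding signal is normalized and background-subtracted spot intensity, averaged over replicates, in arbitrary units that differ between domains.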

Binder | SPOT peptide array binding signal intensity
VQPTAAPATPPRHIS | ≤ 0

Biological target: SpCyk3
Assay: as above
How it was run: as §1

Binder | SPOT peptide array binding signal intensity
VQPTAAPATPPRHIS | ≤ 0

Biological target: SpHof1
Assay: as above
How it was run: as §1

Binder | SPOT peptide array binding signal intensity
VQPTAAPATPPRHIS | 0.5

Biological target: SpHof1-2
Assay: as above
How it was run: as §1

Binder | SPOT peptide array binding signal intensity
VQPTAAPATPPRHIS | 0.25

Biological target: SpHof1-3
Assay: as above
How it was run: as §1

Binder | SPOT peptide array binding signal intensity
VQPTAAPATPPRHIS | 15

Biological target: SpHse1
Assay: as above
How it was run: as §1

Binder | SPOT peptide array binding signal intensity
VQPTAAPATPPRHIS | ≤ 0

Biological target: SpLsb1
Assay: as above
How it was run: as §1

Binder | SPOT peptide array binding signal intensity
VQPTAAPATPPRHIS | 2

Biological target: SpLsb4
Assay: as above
How it was run: as §1

Binder | SPOT peptide array binding signal intensity
VQPTAAPATPPRHIS | 4010

Biological target: SpMyo1
Assay: as above
How it was run: as §1

Binder | SPOT peptide array binding signal intensity
VQPTAAPATPPRHIS | ≤ 0

Biological target: SpNbp2
Assay: as above
How it was run: as §1

Binder | SPOT peptide array binding signal intensity
VQPTAAPATPPRHIS | ≤ 0

Biological target: SpPex13
Assay: as above
How it was run: as §1

Binder | SPOT peptide array binding signal intensity
VQPTAAPATPPRHIS | ≤ 0

Biological target: SpRvs167
Assay: as above
How it was run: as §1

Binder | SPOT peptide array binding signal intensity
VQPTAAPATPPRHIS | 1620

Biological target: SpSla1-D1-D2
Assay: as above
How it was run: as §1

Binder | SPOT peptide array binding signal intensity
VQPTAAPATPPRHIS | 0.5

Biological target: SpSla1-D3
Assay: as above
How it was run: as §1

Binder | SPOT peptide array binding signal intensity
VQPTAAPATPPRHIS | ≤ 0
